Several values for one entry are separate records, joined by “and”; a condition that tells them apart may be missing. Identical values can stand only once.

The first experiment deals with Tyrosine-protein kinase ABL1 (Homo sapiens) (UniProt P00519). To be noted: Compound concentration 20.0 uM.
Chain of Tyrosine-protein kinase ABL1 (Homo sapiens) (P00519 whole entry): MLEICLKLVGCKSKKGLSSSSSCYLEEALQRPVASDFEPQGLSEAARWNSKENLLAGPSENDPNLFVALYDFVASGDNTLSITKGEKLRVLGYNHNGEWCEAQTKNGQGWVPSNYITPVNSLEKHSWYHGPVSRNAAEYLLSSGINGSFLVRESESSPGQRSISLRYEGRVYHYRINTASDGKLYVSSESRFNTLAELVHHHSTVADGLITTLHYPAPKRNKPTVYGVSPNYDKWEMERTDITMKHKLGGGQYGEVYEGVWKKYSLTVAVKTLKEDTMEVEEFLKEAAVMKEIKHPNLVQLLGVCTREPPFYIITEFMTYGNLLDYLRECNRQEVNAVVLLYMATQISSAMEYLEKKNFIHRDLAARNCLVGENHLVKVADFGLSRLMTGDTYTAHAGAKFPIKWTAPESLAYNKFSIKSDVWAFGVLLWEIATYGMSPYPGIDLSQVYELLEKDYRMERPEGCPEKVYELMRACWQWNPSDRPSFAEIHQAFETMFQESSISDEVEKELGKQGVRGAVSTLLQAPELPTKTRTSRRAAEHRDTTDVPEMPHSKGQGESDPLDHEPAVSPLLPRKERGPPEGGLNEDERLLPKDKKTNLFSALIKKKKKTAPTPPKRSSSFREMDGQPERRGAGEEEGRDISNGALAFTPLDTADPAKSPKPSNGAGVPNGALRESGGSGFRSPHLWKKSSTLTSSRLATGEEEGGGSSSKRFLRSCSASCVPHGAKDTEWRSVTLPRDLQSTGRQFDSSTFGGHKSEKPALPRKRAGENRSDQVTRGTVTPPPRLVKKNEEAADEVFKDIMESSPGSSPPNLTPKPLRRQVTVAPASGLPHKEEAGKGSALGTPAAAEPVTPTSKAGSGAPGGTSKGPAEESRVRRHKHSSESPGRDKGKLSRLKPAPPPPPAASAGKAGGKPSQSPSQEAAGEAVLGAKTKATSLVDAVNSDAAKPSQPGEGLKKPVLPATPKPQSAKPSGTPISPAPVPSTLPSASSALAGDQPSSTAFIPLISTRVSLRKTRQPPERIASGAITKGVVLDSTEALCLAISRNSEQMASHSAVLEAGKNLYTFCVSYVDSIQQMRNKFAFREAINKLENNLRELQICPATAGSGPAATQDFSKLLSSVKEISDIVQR
As for `CC(C)(C)NS(=O)(=O)c1ccc(NC(=O)[C@H](Cc2ccccc2)NC(=O)c2ccc(F)cc2)cc1`, the ΔTm amounted to 2.48 °C.

With `CC(C)(C)OC(=O)NCCCCCN(CCc1ccccc1)C(=O)n1cc(-c2ccc(OC(F)(F)F)cc2)nn1`, the ΔTm is -0.13 °C.

`O=C(CN1CCN(c2ccc(F)cn2)CC1)Nc1nc2c(s1)CCCC2`: the ΔTm was determined as 0.42 °C.

As for `C[C@H](Nc1cc(Cl)nc2c1cnn2[C@@H]1O[C@H](COP(=O)(O)CP(=O)(O)O)[C@@H](O)[C@H]1O)c1ccccc1F`, the ΔTm came to 1.24 °C.

For the compound `OC[C@H]1O[C@@H](c2ccc(F)c(Cc3cc4ccccc4s3)c2)[C@H](O)[C@@H](O)[C@@H]1O`, the ΔTm is 0.51 °C.

Regarding `CCn1ncc2c(NC3CCOCC3)c(-c3nnc(Cc4sc(C)nc4C)o3)cnc21`, the ΔTm was 0.37 °C.

In the case of `O=c1[nH][nH]c(=O)c2cc(OCc3ccccc3F)ccc12`, the ΔTm is 3.37 °C.

For `Cc1cc(Cl)cc(-c2c3sc(CN4C(=O)C5C(C4=O)C5(C)C)cc3nn2C)c1OC1CCNCC1` (configuration not stated), the shift in melting temperature (ΔTm) was 0.34 °C.

Take `COc1cc(C(=O)NCC2(N(C)C)CCCC2)cc(OC)c1OCc1ccccc1`: the ΔTm came out at 0.81 °C.

For `CNC(=O)N1CCc2c(c(N3CCCc4cc(-c5cnn(C)c5)c(C(F)F)cc43)nn2C2CCOCC2)C1`, the ΔTm was determined as 0.09 °C.

Consider `Nc1ccccc1NC(=O)c1ccc(CNc2nccc(-c3cccnc3)n2)cc1`, for which the shift in melting temperature (ΔTm) came out at 1.28 °C.

Regarding `CCCCCCCCCCCCCCCCNNC(=O)c1cccs1`, the ΔTm was 0.05 °C.

In the case of `CN1CCN2c3c(cccc31)[C@@H]1CN(CCCC(=O)c3ccc(F)cc3)CC[C@@H]12`, the ΔTm is -0.01 °C.

Turning to `Cn1ncc(-c2nn(C)c3ncnc(N4CCC4)c23)c1-c1ccc(C(F)(F)F)cc1`, the ΔTm was found to be 0.03 °C.

For the compound `COc1cc2c(NC3CCN(C)CC3)cc(-c3ccc(C)o3)nc2cc1OCCCN1CCCC1`, the ΔTm was found to be 0.3 °C.

Consider `O=C(NCCCc1ccccc1)c1cccc(-c2cc(O)c3ncccc3c2)c1`, for which the ΔTm was 0.62 °C.

For the compound `N=C(N)SCc1ccc(CN2C(=O)C(=O)c3cc(Br)cc(Br)c32)cc1`, the ΔTm is -4.26 °C.

For `O=C(C[C@@H](C(F)F)n1ccc(F)n1)N1CCC(O)(Cn2cnc3c(cnn3-c3ccc(F)cc3)c2=O)CC1`, the thermal shift (ΔTm) was determined as 0.8 °C.

With `Cc1c(CN2CCC(Nc3ncnc4sc(CC(F)(F)F)cc34)CC2)ccc2[nH]c(C#N)cc12`, the ΔTm was -0.58 °C.

For the compound `N#Cc1ccc(-c2c3n(c4cccnc24)CCN(C2CC2)C3=O)cc1F`, the ΔTm came to 0.62 °C.

With `COc1cc2c(NC3CCN(C4CCCCC4)CC3)nc(N3CCCN(C(C)C)CC3)nc2cc1OCCCN1CCCCC1`, the ΔTm turned out to be 0.29 °C.

On to `CC(C)NCC(O)COC(Cn1c2ccccc2c2ccccc21)Cn1c2ccccc2c2ccccc21` (configuration not stated), for which the ΔTm amounted to 0.25 °C.

With `N#Cc1ccc(-c2csc(NN=C3CCCC3)n2)cc1`, the ΔTm amounted to 1.02 °C.

Take `O=C(NC[C@H](O)CN1CCc2ccccc2C1)c1cc(NC2COC2)ncn1`: the ΔTm came to 0.58 °C.

Consider `CC(C)c1ccc(-c2cc(=O)c3ccccc3o2)cc1`, for which the ΔTm was determined as 1.37 °C.

Regarding `CC(C)NC(=O)c1ccc(OC(F)F)c(OCC2CC2)c1`, the ΔTm turned out to be 0.64 °C.

Regarding `O=C(C1CC1)N1CC[C@@H](Cc2n[nH]c(=O)n2-c2ccc(-c3ccc4occc4c3)cc2)C1`, the thermal shift (ΔTm) was 0.72 °C and 0.71 °C.

For the compound `CCCCCCCCCCCCCC(=S)NCCCC[C@H](NC(=O)OCc1ccccc1)C(=O)Nc1ccccc1`, the ΔTm stood at 0.75 °C.

Take `CCNC(=O)c1noc(-c2cc(C(C)C)c(O)cc2O)c1-c1ccc(CN2CCOCC2)cc1`: the shift in melting temperature (ΔTm) worked out at 0.97 °C.

With `Cn1ncc2c(-c3c(-c4ccc(F)cn4)nn4c3COC(C)(C)C4)ccnc21`, the ΔTm came to 0.22 °C.

On to `CCCCNc1cc(C(=O)O)cc(S(N)(=O)=O)c1Oc1ccccc1`, for which the thermal shift (ΔTm) was found to be 0.19 °C.

As for `CN(C)CCCCC(=O)Nc1ccc(NC(=S)NC(=O)c2ccc(C(C)(C)C)cc2)cc1`, the thermal shift (ΔTm) was found to be 0.43 °C.

With `CC(C)C(=O)c1c(C(C)C)nn2ccccc12`, the ΔTm amounted to 0.8 °C.

Turning to `Cc1nn(CC(F)(F)F)cc1Nc1ncc(Br)c(NCc2ccc(S(N)(=O)=O)cc2)n1`, the ΔTm is 2.53 °C.

On to `NS(=O)(=O)OC[C@H]1C[C@@H](Nc2ncncc2C(=O)c2ccn(Cc3cccc(Br)c3)n2)C[C@@H]1O`, for which the ΔTm was determined as 0.71 °C.

Turning to `Cc1noc(C)c1-c1cc(Cl)c(Nc2ccccc2C(=O)O)c(Cl)c1`, the shift in melting temperature (ΔTm) stood at 0.49 °C.

Consider `CC(=O)NCC(=O)N1CCC[C@@H]1B(O)O`, for which the ΔTm is 0.26 °C.

Consider `C[C@@H](Nc1nc2c(cnn2C2CCCC2)c(=O)[nH]1)C(=O)N1CC[C@H](F)C1`, for which the thermal shift (ΔTm) amounted to 0.58 °C.

A further experiment has as its target Bromodomain-containing protein 4 (Homo sapiens) (UniProt O60885). To be noted: Compound concentration 20.0 uM.
For `CC(C)(C)NS(=O)(=O)c1ccc(NC(=O)[C@H](Cc2ccccc2)NC(=O)c2ccc(F)cc2)cc1`, the ΔTm is -1.97 °C.

On to `CC(C)(C)OC(=O)NCCCCCN(CCc1ccccc1)C(=O)n1cc(-c2ccc(OC(F)(F)F)cc2)nn1`, for which the ΔTm was -3.63 °C.

For `O=C(CN1CCN(c2ccc(F)cn2)CC1)Nc1nc2c(s1)CCCC2`, the ΔTm was -2.75 °C.

As to `C[C@H](Nc1cc(Cl)nc2c1cnn2[C@@H]1O[C@H](COP(=O)(O)CP(=O)(O)O)[C@@H](O)[C@H]1O)c1ccccc1F`, the ΔTm is -1.43 °C.

Turning to `OC[C@H]1O[C@@H](c2ccc(F)c(Cc3cc4ccccc4s3)c2)[C@H](O)[C@@H](O)[C@@H]1O`, the shift in melting temperature (ΔTm) is -3.4 °C.

In the case of `CCn1ncc2c(NC3CCOCC3)c(-c3nnc(Cc4sc(C)nc4C)o3)cnc21`, the ΔTm was -1.68 °C.

In the case of `O=c1[nH][nH]c(=O)c2cc(OCc3ccccc3F)ccc12`, the ΔTm was -1.6 °C.

Consider `Cc1cc(Cl)cc(-c2c3sc(CN4C(=O)C5C(C4=O)C5(C)C)cc3nn2C)c1OC1CCNCC1` (configuration not stated), for which the ΔTm is -5.5 °C.

On to `COc1cc(C(=O)NCC2(N(C)C)CCCC2)cc(OC)c1OCc1ccccc1`, for which the thermal shift (ΔTm) is -1.07 °C.

`CNC(=O)N1CCc2c(c(N3CCCc4cc(-c5cnn(C)c5)c(C(F)F)cc43)nn2C2CCOCC2)C1`: the shift in melting temperature (ΔTm) was 1.4 °C.

For the compound `Nc1ccccc1NC(=O)c1ccc(CNc2nccc(-c3cccnc3)n2)cc1`, the ΔTm is -1.59 °C.

On to `CCCCCCCCCCCCCCCCNNC(=O)c1cccs1`, for which the ΔTm is -1.37 °C.

On to `CN1CCN2c3c(cccc31)[C@@H]1CN(CCCC(=O)c3ccc(F)cc3)CC[C@@H]12`, for which the ΔTm is -0.67 °C.

With `Cn1ncc(-c2nn(C)c3ncnc(N4CCC4)c23)c1-c1ccc(C(F)(F)F)cc1`, the ΔTm is -2.92 °C.

Consider `COc1cc2c(NC3CCN(C)CC3)cc(-c3ccc(C)o3)nc2cc1OCCCN1CCCC1`, for which the ΔTm turned out to be 0.18 °C.

Consider `O=C(NCCCc1ccccc1)c1cccc(-c2cc(O)c3ncccc3c2)c1`, for which the ΔTm was -0.53 °C.

As to `N=C(N)SCc1ccc(CN2C(=O)C(=O)c3cc(Br)cc(Br)c32)cc1`, the ΔTm is -11.4 °C.

On to `O=C(C[C@@H](C(F)F)n1ccc(F)n1)N1CCC(O)(Cn2cnc3c(cnn3-c3ccc(F)cc3)c2=O)CC1`, for which the thermal shift (ΔTm) was -3.01 °C.

Take `Cc1c(CN2CCC(Nc3ncnc4sc(CC(F)(F)F)cc34)CC2)ccc2[nH]c(C#N)cc12`: the ΔTm was 0.25 °C.

`N#Cc1ccc(-c2c3n(c4cccnc24)CCN(C2CC2)C3=O)cc1F`: the ΔTm was -3.17 °C.

`COc1cc2c(NC3CCN(C4CCCCC4)CC3)nc(N3CCCN(C(C)C)CC3)nc2cc1OCCCN1CCCCC1`: the ΔTm was -1.02 °C.

Take `CC(C)NCC(O)COC(Cn1c2ccccc2c2ccccc21)Cn1c2ccccc2c2ccccc21` (configuration not stated): the ΔTm is 0 °C.

Consider `N#Cc1ccc(-c2csc(NN=C3CCCC3)n2)cc1`, for which the ΔTm was -1.71 °C.

Regarding `O=C(NC[C@H](O)CN1CCc2ccccc2C1)c1cc(NC2COC2)ncn1`, the ΔTm was -1.3 °C.

For `CC(C)c1ccc(-c2cc(=O)c3ccccc3o2)cc1`, the ΔTm is -0.23 °C.

Consider `CC(C)NC(=O)c1ccc(OC(F)F)c(OCC2CC2)c1`, for which the ΔTm was -3.14 °C.

As to `O=C(C1CC1)N1CC[C@@H](Cc2n[nH]c(=O)n2-c2ccc(-c3ccc4occc4c3)cc2)C1`, the ΔTm is -1.91 °C and -3.51 °C.

On to `CCCCCCCCCCCCCC(=S)NCCCC[C@H](NC(=O)OCc1ccccc1)C(=O)Nc1ccccc1`, for which the ΔTm is 2.49 °C.

With `CCNC(=O)c1noc(-c2cc(C(C)C)c(O)cc2O)c1-c1ccc(CN2CCOCC2)cc1`, the ΔTm was -0.86 °C.

Turning to `Cn1ncc2c(-c3c(-c4ccc(F)cn4)nn4c3COC(C)(C)C4)ccnc21`, the ΔTm came out at 0.28 °C.

For `CCCCNc1cc(C(=O)O)cc(S(N)(=O)=O)c1Oc1ccccc1`, the ΔTm was -1.86 °C.

`CN(C)CCCCC(=O)Nc1ccc(NC(=S)NC(=O)c2ccc(C(C)(C)C)cc2)cc1`: the ΔTm was -4.74 °C.

In the case of `CC(C)C(=O)c1c(C(C)C)nn2ccccc12`, the ΔTm was -2.97 °C.

`Cc1nn(CC(F)(F)F)cc1Nc1ncc(Br)c(NCc2ccc(S(N)(=O)=O)cc2)n1`: the ΔTm was -2.79 °C.

For `NS(=O)(=O)OC[C@H]1C[C@@H](Nc2ncncc2C(=O)c2ccn(Cc3cccc(Br)c3)n2)C[C@@H]1O`, the ΔTm was -2.22 °C.

In the case of `Cc1ncc(Cl)cc1NCc1ccc(C(=O)N[C@@H](CC2CCCC2)C(=O)NC2CC2)s1`, the ΔTm is -3.44 °C.

For `Cc1noc(C)c1-c1cc(Cl)c(Nc2ccccc2C(=O)O)c(Cl)c1`, the ΔTm came to 2.54 °C.

On to `CC(=O)NCC(=O)N1CCC[C@@H]1B(O)O`, for which the ΔTm is -0.72 °C.

Regarding `C[C@@H](Nc1nc2c(cnn2C2CCCC2)c(=O)[nH]1)C(=O)N1CC[C@H](F)C1`, the ΔTm is -2.88 °C.

For orientation: ΔTm means the change in melting temperature against a reference sample.

The values above are taken from ChEMBL document CHEMBL5724796, “Tm Shift (DSF) assay results for EUbOPEN Chemogenomics Library” (2024).
